Results reported in PubChem BioAssay AID1565 (Sanford-Burnham Center for Chemical Genomics, 2009).
In all, about 290,000 compounds went through this assay and about 3,200 (1.1%) were called active. Cut-off read from the data, not from the text of the source: active = inhibition above about 60%; inactive = the rest. This excerpt belongs to a sample that is enriched for actives. Peptide text beside a SMILES is read from it.

Molecular target: Phosphoethanolamine/phosphocholine phosphatase (Homo sapiens) (UniProt Q8TCT1)
Sequence (Q8TCT1 whole entry, looked up): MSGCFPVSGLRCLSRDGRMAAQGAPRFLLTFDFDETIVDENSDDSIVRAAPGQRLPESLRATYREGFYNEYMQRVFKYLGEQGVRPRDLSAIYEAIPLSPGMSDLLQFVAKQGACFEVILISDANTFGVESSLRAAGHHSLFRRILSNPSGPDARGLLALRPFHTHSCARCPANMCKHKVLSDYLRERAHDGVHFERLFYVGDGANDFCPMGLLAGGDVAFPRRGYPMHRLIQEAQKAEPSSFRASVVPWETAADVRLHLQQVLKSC
Assay: PubChem AID 1565
Settings: recombinant PHOSPHO1, absorbance phosphatase assay; at 13.3 µM; hits give high values

SMILES | inhibition
O=S(=O)(NCc1ccccc1)c1ccc(S(=O)(=O)N2CCCC2)cc1 | 3.4% (inactive)
O=C(COC(=O)c1ccc(F)cc1)NCCCc1ccccc1 | 24.1% (inactive)
CCOC(=O)c1sc(NC(=O)c2ccncc2)nc1C | -5.8% (inactive)
CCOC(=O)c1cc(S(=O)(=O)NCCc2ccc(OC)c(OC)c2)cn1C | 69.7% (active)
CC(=O)OC(COc1ccc(F)cc1)Cn1cnc2ccccc21 (stereo not given) | 43.9% (inactive)
Cc1ccc(NC(=O)CN2C(=O)NC(C)(c3ccc(Cl)cc3)C2=O)c(Br)c1 (stereo not given) | 27.9% (inactive)
O=C(CN1CCN(C(=O)C2CCCO2)CC1)Nc1c(Cl)cccc1Cl (stereo not given) | 26.3% (inactive)
O=C(Nc1ccc(C2CC2(Cl)Cl)cc1)c1cccc([N+](=O)[O-])c1 (stereo not given) | -31.5% (inactive)
Cc1nn(C)c(C)c1C(C)NC(=O)c1ccc(OC2CCN(Cc3ccccn3)CC2)cc1 (stereo not given) | 18.5% (inactive)
O=C(N/N=C/c1ccccn1)c1cccc(NC(=O)c2ccc(Cl)cc2)c1 | 41.5% (inactive)
O=C(CNc1cccc(S(=O)(=O)N2CCCCC2)c1)Nc1ccccc1F | 42.8% (inactive)
COc1ccc(OC)c(-n2nnnc2SCC(=O)Nc2cc(C)ccc2OC)c1 | -22.4% (inactive)
S=c1[nH]nc(-c2ccc(Cl)cc2)n1CC1CCCO1 (stereo not given) | 90.4% (active)
Cc1cccc(-n2nc3c(c2NC(=O)c2cc4ccccc4o2)CS(=O)(=O)C3)c1 | 12.5% (inactive)
O=C(Nc1ccc2ccccc2c1)/C(=C/c1cccc(Br)c1)NC(=O)c1ccco1 | -2.2% (inactive)
CCOc1cc(N2CCOCC2)c(OCC)cc1NC(=O)COc1cccc2cccnc12 | 23.3% (inactive)
Clc1cccc(CN2COc3c(cc(Cl)c4cccnc34)C2)c1 | -4% (inactive)
COCc1ccc(CN2CCC(Oc3ccc(C(=O)NCc4ccccn4)cc3)CC2)o1 | 61% (active)
COc1ccc(-n2c(C)cc(C(=O)CSc3nnc(-c4cccs4)o3)c2C)cc1 | 85.5% (active)
COc1cccc(CNC(=O)c2cccnc2Sc2ccc(Cl)cc2)c1 | 23.3% (inactive)
COC(=O)c1ccc(NC(=O)CSc2nc(N)c(NC(=O)c3ccc(Br)o3)c(=O)[nH]2)cc1 | 42.8% (inactive)
O=C(OCCN1C(=O)c2ccccc2C1=O)Oc1ccccc1 | 22.3% (inactive)
CN1C/C(=C/c2cccs2)C(=O)/C(=C\c2cccs2)C1 | 16.1% (inactive)
C=CCN1CN(S(=O)(=O)c2ccc(OC)cc2)c2nc3ccccc3nc21 | 4.7% (inactive)

SMILES | inhibition
CCCCC(=O)Nc1nc(C)c(-c2csc(Nc3ccc(Cl)cc3)n2)s1 | 28.7% (inactive)
COc1cccc(CNC(=O)c2nnn(CC(=O)Nc3cc(C)ccc3C)c2N)c1 | 37.5% (inactive)
Cc1c(CCC(=O)O)c(=O)oc2cc(OCc3ccc(Br)cc3)ccc12 | 4.7% (inactive)
O=C(c1ccccc1)c1ccc(C(=O)N2CCN(c3ccccc3)CC2)cc1 | 70.6% (active)
Cc1cc(-c2n[nH]c(=S)n2/N=C/c2ccco2)n[nH]1 | -60% (inactive)
CCn1c(COc2ccccc2)nnc1SCC(=O)NCc1ccco1 | 19.2% (inactive)
COc1ccc(C2NC(=O)N(C)C(C)=C2[N+](=O)[O-])cc1 (stereo not given) | 14.1% (inactive)
C=CCCC(=O)Nc1nc(C)c(-c2csc(Nc3ccc(Cl)cc3)n2)s1 | -1.4% (inactive)
COc1ccc(CN2CCC(n3nccc3NC(=O)CCCc3ccccc3)CC2)cc1C | 37.7% (inactive)
Cc1sc2ncn(CC(=O)NCCCC(=O)NCc3ccc(F)cc3)c(=O)c2c1C | 31.9% (inactive)
CCCC(=O)N1CCN(c2nnc(-c3ccc(C)cc3)c3ccccc23)CC1 | 30.8% (inactive)
CCOc1ccccc1Nc1nnc(SCc2ccc(C(=O)OC)o2)s1 | 48.3% (inactive)
CCOC(=O)N1CCN(C(=O)CSc2nnc(-c3c[nH]c4ccccc34)n2CCOC)CC1 | 25.5% (inactive)
Cc1cccnc1NC(=O)c1cccc(S(=O)(=O)N2CCN(c3ccc(F)cc3)CC2)c1 | 27% (inactive)
O=C(CSc1nnc(Cc2ccccc2)n1-c1ccccc1)N1CCOCC1 | -9.6% (inactive)
Cc1ccc(N(C(=O)c2snc(C(N)=O)c2N)C(C(=O)NCC2CCCO2)c2c[nH]c3ccccc23)cc1 (stereo not given) | 35.7% (inactive)
CSc1ncccc1C(=O)NCc1ccccc1Cl | 44.9% (inactive)
CCc1cccc(C)c1NC(=O)CSc1nnc(-c2ccco2)n1N | 22.6% (inactive)
COc1ccc(CCNC(=O)C(=O)NCC2OCCN2S(=O)(=O)c2cccs2)cc1OC (stereo not given) | 4.5% (inactive)
CC(=O)Oc1ccc2c(=O)oc(-c3ccc([N+](=O)[O-])cc3)nc2c1 | 35.6% (inactive)
CC(=O)c1ccc(N2Cc3ccccc3C2)cc1 | 29.1% (inactive)
O=C(Cn1ncc2c3ccccc3n(Cc3ccccc3)c2c1=O)NCCCN1CCOCC1 | 57.9% (inactive)
O=C(/C=C/c1cccc(C(F)(F)F)c1)N1CCN(c2ccccn2)CC1 | 23.3% (inactive)
Nc1nc(-c2ccccc2)cc(-c2ccccc2)n1 | 19.2% (inactive)

SMILES | inhibition
O=C1CC(N2CCN(c3ccc(F)cc3)CC2)C(=O)N1c1ccccc1 (stereo not given) | -16.5% (inactive)
CCc1ccc(NC(=O)CSc2nnc(-c3cnccn3)n2Cc2ccco2)cc1 | 1.3% (inactive)
COC(=O)[C@@H]1CC(O)CN1C(=O)C12CC3CC(CC(C3)C1)C2 (stereo not given in full) | 24.2% (inactive)
CCOc1ccc2c(c1)c(=O)c(S(=O)(=O)c1ccc(C)cc1)cn2CC | 47.5% (inactive)
Cc1ccc(CC2C(=O)N(c3ccc(F)cc3)C(=O)C2C)cc1 (stereo not given) | -2.6% (inactive)
O=C(CNC(=O)c1ccccc1)NCC(=O)OCC(=O)c1ccccc1 (HELM PEPTIDE1{[O=C(c1ccccc1)[*:2]].G.G.[O=C(CO[*:1])c1ccccc1]}$$$$V2.0) | 27.8% (inactive)
CN(NS(=O)(=O)c1cccs1)c1ncc(C(F)(F)F)cc1Cl | 33.5% (inactive)
CC(=O)c1cc(C#N)c(SCC(=O)C(C)(C)C)nc1C | 75.8% (active)
COc1ccc(Cc2n[nH]c(=S)n2NC(=O)Nc2ccc(C)cc2)cc1 | 36.2% (inactive)
O=C(COc1ccc(S(=O)(=O)N2CCOCC2)cc1Cl)N1CCOCC1 | 19% (inactive)
COc1ccc(C(=O)N2CCCN(C)CC2)c(OC)c1 | -0.8% (inactive)
Cc1cccc(-n2c(N)c(C(=O)N3CCN(C)CC3)sc2=S)c1 | 83.6% (active)
COc1ccc(CCNC(=O)C2CCCN2C(=O)Nc2ccccc2)cc1OC (stereo not given) | 23.5% (inactive)
CC1(C)Oc2ccc3ccc(=O)oc3c2/C(=N/O)C1=O | 50.4% (inactive)
CCOc1ccc(/C(O)=C2\C(=O)C(=O)N(c3ccc(OC)cc3)C2c2ccccc2[N+](=O)[O-])cc1 (stereo not given) | 60.8% (active)
Cc1nn(C)cc1C(=O)NNC(=S)Nc1ccc(Cl)cc1 | 97.7% (active)
CCn1c(SCCC(C)C)nnc1-c1c[nH]c2ccccc12 | 0.7% (inactive)
O=C(NCc1ccc(Cl)cc1)c1cc2c(nc3sccn32)s1 | 66.1% (active)
Cc1ccc(C(=O)N(CC(=O)NC2CCCC2)c2ccc(F)cc2)s1 | 40.5% (inactive)
CC(=O)Nc1cccc(/C(C)=N/NC(=O)c2ccccc2Cl)c1 | 16.2% (inactive)
CCCn1c(=O)c(C(=O)Nc2cc(C)ccn2)c(O)c2ccccc21 | -7.8% (inactive)
COc1cc(/C=C2\SC(=S)N(Nc3ncc(C(F)(F)F)cc3Cl)C2=O)cc(OC)c1OC | 71.2% (active)
N#Cc1c(-c2ccccc2)cc(-c2ccccc2)nc1SCC(=O)O | -12.1% (inactive)
O=C(O)c1cccc(N2C(=O)Nc3ccccc3N2O)c1 | 8.3% (inactive)

SMILES | inhibition
COc1cc2c(cc1OC)C(/C=C/c1ccco1)=NCC2 | 5.3% (inactive)
CC(=O)NCC(=O)N1CCC(n2nccc2NC(=O)CCCc2ccccc2)CC1 | 65.8% (active)
O=C(CSc1cccc2cccnc12)N/N=C/c1cccnc1 | -11.2% (inactive)
O=C(CSc1nnc(-c2cccnc2)n1CCc1ccccc1)NCc1ccccc1 | 1.5% (inactive)
CCc1ccc(-c2nc(SCC(=O)NC3CCCC3)n[nH]2)cc1 | 19.2% (inactive)
Cc1ccc(S(=O)(=O)N2CCN=C2SCc2c(F)cccc2Cl)cc1 | 22.6% (inactive)
COc1ccc2[nH]c(=O)c(-c3noc(-c4ccc(F)cc4)n3)cc2c1 | 80.2% (active)
N#C/C=C/N1CCN(Cc2ccc3c(c2)OCO3)CC1 | 15.6% (inactive)
COc1ccc(CCNC(=O)CN(C)S(=O)(=O)c2ccc3nc(C)sc3c2)cc1OC | 3.8% (inactive)
CSCCC(NC(=O)c1cc([N+](=O)[O-])cc([N+](=O)[O-])c1)c1nc2ccccc2[nH]1 (stereo not given) | -8.6% (inactive)
CCCOc1cccc(C(=O)Nc2ccccc2C(=O)N2CCN(C)CC2)c1 | 24% (inactive)
Cc1ccc(OCC(=O)N/N=C\c2ccco2)c(C)c1 | 61.1% (active)
CC1(C)NC(=O)N(CC(=O)Nc2cc(C(F)(F)F)cc(C(F)(F)F)c2)C1=O | 24% (inactive)
CN(CCc1ccccn1)C(=O)c1ccc(OC2CCN(Cc3ccccn3)CC2)cc1 | 17% (inactive)
Cc1ccccc1-c1n[nH]c(=S)n1C | -137% (inactive)
CCN1CCN(C(c2cccnc2)c2cc(Cl)c3cccnc3c2O)CC1 (stereo not given) | 98.8% (active)
C=CCn1c(CNC(=O)c2ccco2)nnc1SCC(=O)c1ccc(OC)cc1 | 32.2% (inactive)
O=C(C1CC(=O)N(c2ccc(F)cc2)C1)N1CCN(c2ccccc2)CC1 (stereo not given) | 42.6% (inactive)
Cc1ccccc1Cn1c2ccccc2c2cnn(CC(=O)NCc3ccco3)c(=O)c21 | 60.8% (active)
COc1cccc(/C=N/Nc2ncc(C(F)(F)F)cc2Cl)c1O | -8.9% (inactive)
O=C(Nc1cccc(Cl)c1Cl)c1ccccc1NC(=O)C1CC=CCC1C(=O)O (stereo not given) | 12.3% (inactive)
CCOc1ccc(S(=O)(=O)Nc2ccc(S(=O)(=O)Nc3cc(OC)ccc3OC)cc2)cc1 | -2.6% (inactive)
Fc1ccc(/C=N/n2c(COc3ccccc3)n[nH]c2=S)cc1 | 5.5% (inactive)
